# From PubChem BioAssay
# Test: A549 cell viability effects, profiling panel, calcein-AM fluorescence, 48 h, basal (AID 1162); note: test concentration not given here
# Conditions: higher = more signal
row,Compound,z-score
1,COCCOC(=O)N1C(=O)[C@@]2(c3cc(C#CCC(C(=O)OC)C(=O)OC)ccc31)[C@H](c1ccc(O)cc1)N1[C@H](c3ccccc3)[C@H](c3ccccc3)OC(=O)[C@H]1[C@@H]2C(=O)N1CCc2cc(OC)c(OC)cc2C1,0.393
2,C[C@]1(C(=O)O)c2ccccc2C(=O)N(Cc2cc(C(F)(F)F)cc(C(F)(F)F)c2)[C@H]1c1ccc(CO)cc1,-0.557
3,O=C(N1CCOCC1)[C@]1(CCS(=O)(=O)c2ccccc2)N=C(c2ccc(OCCCO)cc2)O[C@@H]1c1ccccc1,0.569
4,CC1(C)OB(/C=C\CC(OC(=O)c2ccncc2)c2ccccc2)OC1(C)C (stereo not given),-0.0116
5,COC(=O)[C@]1(Cc2ccccc2CN=[N+]=[N-])N=C(c2ccc(OCCCO)cc2)O[C@@H]1c1ccccc1N=[N+]=[N-],-3.25
6,CC(C)(C)OC(=O)CC[C@@]1(C(=O)N2CCOCC2)N=C(c2ccc(OCCCO)cc2)O[C@@H]1c1ccccc1CN=[N+]=[N-],-0.688
7,COC(=O)[C@@]1(Cc2ccccc2)[C@H]2c3cc(C(=O)N(C)C)n(Cc4ccc(Cl)c(C(F)(F)F)c4)c3C[C@H]2CN1C(=O)c1ccccc1,-1.42
8,CN1C(=O)C2C(C1=O)C1C=C(CCCO)C2C(C2CC2)N1C (stereo not given),-0.0397
9,CO[C@H]1O[C@H](CO)[C@@H](OC(=O)CCc2ccccc2)[C@@H]2OC(=O)[C@@H](Cc3ccc4ccccc4c3)C/C=C/C[C@H](Cc3ccc4ccccc4c3)C(=O)O[C@@H]12,1.39
10,C=C(C(=O)CC[C@@H](OC(=O)c1ccccc1-c1ccccc1C(=O)O)c1ccc(OCCO)cc1)C(C)C,-0.514
11,[N-]=[N+]=NCc1ccccc1[C@H]1OC(c2ccc(OCCCO)cc2)=N[C@@]1(Cc1ccccc1N=[N+]=[N-])C(=O)O,-0.374
12,C=CCN1C(=O)[C@]2(O[C@H](CCO)[C@@H]([Si](C)(C)c3ccc(OC)cc3)[C@@H]2C)c2cc(N3C(=O)c4ccccc4Oc4ccccc43)ccc21,-3.65
13,CCOC(=O)C[C@H]1[C@H](OC(=O)c2ccc(-c3ccccc3)cc2)[C@@H](NC(=O)C2CCCCC2)c2cc(OCCCO)ccc2N1C(=O)Cc1ccc(OC)cc1,-0.869
14,C=CCNC(=O)[C@@H]1[C@H]2C(=O)O[C@H](c3ccccc3)[C@H](c3ccccc3)N2[C@H](c2ccc(OCCO)cc2)[C@@]12C(=O)Nc1ccc(C#CCNC(N)=O)cc12,-0.842
15,CC(C)Cc1ccc(CN2CC[C@@H](NC(=O)c3ccccc3)C2)cc1,0.0665
16,CC(=O)NCCCC[C@@H]1NC(=O)[C@H]2C[C@@H](C(=O)NCCCCCN)[C@@H](c3ccc(O)cc3)N2C1=O,-0.754
17,CCCNC(=O)[C@@]1(Sc2ccc(C)cc2)CC(=O)N(Cc2cc(C(F)(F)F)cc(C(F)(F)F)c2)[C@@H]1c1ccc(CO)cc1,-0.259
18,Cc1ccc(S[C@]2(C(=O)NCc3ccccc3)CC(=O)N(Cc3ccccc3C(F)(F)F)[C@@H]2c2ccc(CO)cc2I)cc1,1.13

row,Compound,z-score
1,CCc1cccc(NC(=O)O[C@H]2[C@H](OC(=O)Nc3ccccc3-c3ccccc3)[C@H](OC(=O)Nc3ccccc3-c3ccccc3)[C@@H](OC)O[C@@H]2CO)c1,-2.01
2,Cc1ccc(S[C@]2(C(=O)NCC(C)C)CC(=O)N(C(C)C)[C@@H]2c2ccc(CO)cc2I)cc1,1.97
3,COC(=O)C(CC#Cc1ccc2c(c1)[C@]1(C(=O)N2)[C@H](C(=O)N2CCCCCCC2)[C@H]2C(=O)O[C@H](c3ccccc3)[C@H](c3ccccc3)N2[C@@H]1c1ccc(OCCO)cc1)C(=O)OC,-0.369
4,O=C1NC(=O)C2C1C=CC(C(O)C1CCCCC1)N2Nc1ccccn1 (stereo not given),-1.05
5,CN1C(=O)C2C=CC(C(O)c3ccc(I)cc3)N(N(c3ccccc3)c3ccccc3)C2C1=O (stereo not given),-0.62
6,COC(=O)[C@]1(Cc2ccccc2N=[N+]=[N-])N=C(c2ccc(OCCCO)cc2)O[C@@H]1c1ccccc1CN=[N+]=[N-],-3.36
7,COC(=O)[C@@]1(Cc2ccc(F)cc2)[C@H]2c3cc(C(=O)N(C)C)n(Cc4ccc(C(F)(F)F)nc4)c3C[C@H]2CN1C(=O)c1ccccc1,-0.509
8,C=C(CCCC)/C(=C/C[C@@H](OC(C)=O)c1ccc(OCCO)cc1)c1cc(C(=O)OC)ccc1OC,-0.144
9,COc1ccc([Si](C)(C)[C@@H]2[C@@H](CC(=O)N3Cc4ccccc4C[C@H]3CO)O[C@]3(C(=O)N(Cc4ccc(I)cc4)c4ccccc43)[C@H]2C)cc1,-0.806
10,C=CCNC(=O)[C@@H]1[C@H]2C(=O)O[C@H](c3ccccc3)[C@H](c3ccccc3)N2[C@H](c2ccc(O)cc2)[C@@]12C(=O)Nc1ccc(C#CC3=CCCCC3)cc12,0.0719
11,COCCOC(=O)N1C(=O)[C@@]2(c3cc(C#CCCO)ccc31)[C@H](C(=O)N1CCN(c3ncccn3)CC1)[C@H]1C(=O)O[C@H](c3ccccc3)[C@H](c3ccccc3)N1[C@@H]2c1ccc(OCCO)cc1,0.451
12,O=C1N(Cc2ccccc2)Cc2ccccc2C[C@@]12COC(c1ccc(OCCCO)cc1)=N2,-1.62
13,[N-]=[N+]=NCc1ccccc1[C@H]1OC(c2ccc(OCCCO)cc2)=N[C@@]1(Cc1ccccc1N=[N+]=[N-])C(=O)N1CCOCC1,-0.612
14,CO[C@H]1O[C@H](CO)[C@@H](OC(=O)Nc2cccc(F)c2)[C@H](OC(=O)Nc2ccc3c(c2)OCO3)[C@@H]1OC(=O)Nc1ccc2c(c1)OCO2,-1.33
15,[N-]=[N+]=Nc1ccccc1C[C@@]1(C(=O)NCc2ccccc2)N=C(c2ccc(OCCCO)cc2)O[C@@H]1c1ccccc1,-1.36
16,C=C[C@H](C)[C@@H](OC(=O)Nc1ccc(SC)cc1)c1ccc(OCCO)cc1,-0.305
17,COc1ccc(C#Cc2ccc3c(c2)[C@]2(C(=O)N3)[C@H](c3ccccc3OCCO)N3[C@H](c4ccccc4)[C@H](c4ccccc4)OC(=O)[C@H]3[C@@H]2C(=O)NC[C@H](O)c2ccccc2)cc1,-1.22
